Results on 14 molecules are retold here after PubChem BioAssay (NCATS).

The structures appear in SMILES notation. A number with no mark means an inactive call. Inconclusive results are not listed. Calls of active or inactive are those of the source. Unless noted, calls follow the shape of the dose curve; as a rule, active = well fitted curve in either direction with a large enough effect (not every such curve was filed as active); inconclusive = small, poorly fitted or top-dose-only effect, or another doubt; inactive = flat fitted curve, though single readings scatter.

Test [1] addresses Lysosomal acid glucosylceramidase (Homo sapiens) (UniProt P04062). As to the kind of experiment: Glucocerebrosidase-p2 (AID 348; in the data active = potency below about 10 µM; also: potency is read from the fitted curve at half-maximal effect). The settings on record: purified GBA, blue fluorogenic substrate, 40 min. The procedure, abridged:
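Normal human glucocerebrosidase (0.2 nM) with blue fluorogenic substrate (80 uM final) in citrate/phosphate pH 5.9 with 10mM sodium taurocholate, 0.01% tween-20; 40 min RT, NaOH/glycine stop; fluorescence Ex 365/Em 440; AC50 from a titration from 0.6 nM upwards.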

A short description of test [2]: AP1 Signaling Pathway (AID 357).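 Also: ME-180 reporter cells stimulated with EGF at its EC50 level; % is scaled to controls: 0 for no effect and ±100 for the full control effect.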 The settings on record: ME-180 AP-1-bla reporter, EGF-induced, beta-lactamase ratio, 5 h; at 7.69 µM (top of the series) unless noted. The procedure, abridged: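 AP-1-bla ME-180 cells, Opti-MEM + 0.5% dialyzed FBS, plated overnight 37 °C. Cpd titration + EC50 EGF, 5 h 37 °C. CCF4 2.5 h RT; ex 405, em 460/530 ratio → %activity, AC50.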

Test [3] concerns the target Cytochrome P450 1A2 (Homo sapiens) (UniProt P05177). The test is described as follows: p450-cyp1a2 (AID 410; calls by dose curve; also: potency is read from the fitted curve at half-maximal effect;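 as to activity change, negative = inhibition: -100% = full effect of reference inhibitor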). The following applies: recombinant CYP1A2, luciferin-ME demethylation, luminescence; series mostly up to 11.4 µM. An outline of the steps:
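Read-out is luminescence from luciferin produced by CYP1A2 demethylation of Luciferin-ME (100uM, at Km). Detection reagent stopped the 60 min NADPH-dependent reaction; signals were normalized to 57 uM furafylline.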

Test [4] in a line: NFAT Signaling Pathway (AID 444).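 Also: carbachol stimulus at about its EC50 of 1 µM final; % is scaled to controls: 0 for no effect and ±100 for the full control effect.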 The following applies: Jurkat NFAT-bla M1, carbachol, beta-lactamase ratio, 5 h; at 7.69 µM (top of the series) unless noted. An outline of the steps: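 Jurkat cells carrying an NFAT-driven β-lactamase reporter and co-transfected muscarinic M1 receptor were treated with compound plus carbachol (1 uM final, an EC50 level) for 5 h at 37 °C. CCF4 loading followed for 1 h at RT; 460/530 nm ratio gave %activity.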

A short description of test [5]: Stat Signaling Pathway (AID 446).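 Also: ME-180 cervical cancer cells given 40 pM IL-6 alongside compound; SIE-controlled beta-lactamase reporter measured as 460/530 nm FRET emission ratio; % is scaled to controls: 0 for no effect and ±100 for the full control effect.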 The following applies: ME-180 SIE beta-lactamase reporter, IL-6 stimulated, 5 h; at 7.69 µM (top of the series) unless noted. An outline of the steps:
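Normalization used AC90 stimulation (300 pM IL-6) and AC90 inhibition (125 nM pan-JAK inhibitor at 40 pM IL-6). The underlying signal is SIE-driven beta-lactamase in ME-180 cells after 5 h IL-6 exposure with compound.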

The target of test [6] is Glucocorticoid receptor (Homo sapiens) (UniProt P04150). As to the kind of experiment: GR-GFP Redistribution (AID 450;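 active = compounds whose dose series gives a full or clear partial fitted curve of increased nuclear translocation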; also: potency is read from the fitted curve at half-maximal effect). The following applies: U2OS GR-GFP nuclear translocation, laser cytometry, 2 h.
For test [7] the target is unchanged. As to the kind of experiment: GR-EFC Redistribution (AID 451; calls by dose curve; also: potency is read from the fitted curve at half-maximal effect). The following applies: CHO-K1 GR-EFC translocation, beta-gal luminescence, 2 h. The procedure, abridged:
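CHO-K1 cells stably expressing nuclear-localized β-gal enzyme acceptor and GR fused C-terminally to the enzyme donor fragment; ligand-driven nuclear translocation restores β-gal by complementation. Compounds titrated up to 46 uM final, 2 h at 37 °C; luminescence read.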

Test [8] concerns the target Mitogen-activated protein kinase 10 (Mus musculus) (UniProt Q61831). The test is described as follows: JNK3 AlphaScreen Assay (AID 530).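 Also: kinase came from lysate of stimulated human HepG2 cells; % is scaled to controls: 0 for no effect and ±100 for the full control effect.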 The following applies: JNK3 lysate, c-Jun phosphorylation; series mostly up to 11.4 µM. The procedure, abridged: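 Biotinylated GST-cJun(1-79) served as substrate for JNK3 in HepG2 lysates stimulated with IL-1beta and TNF-alpha. ATP was 10 uM final, pH 7.6. Ser73 phosphorylation was quantified by AlphaScreen (680 nm excitation).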
On the technique in general: In Alpha technology, singlet oxygen from a donor bead excites a nearby acceptor bead.

For test [9], the target named is 3',5'-cyclic-AMP phosphodiesterase 4B (Homo sapiens) (UniProt Q07343). The test is described as follows: qHTS Assay for Inhibitors of PDE-IV (AID 607; active = well fitted activation curve with a large enough effect in the main read-out, with a control signal flat, not every such curve was filed as active; also: % of control where 0% means no effect). The following applies: HEK293 ACTOne CNG channel cells, membrane potential fluorescence; series mostly up to 22.9 µM. An outline of the steps:
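HEK293 ACTOne cells with CNG channel (1000/well), endogenous PDE4; membrane potential dye, compounds up to 22.9 uM final. Fluorescence Ex 535/Em 590; RO 20-1724 (100 uM final) as reference.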
For orientation: Quantitative high-throughput screening tests each substance at several concentrations.

Test [10] is described as follows: qHTS Assay for Identification of Small Molecule Agonists for Hypoxia Response Element Signaling Pathway (AID 914; active = well fitted activation curve with a large enough effect in the signal ratio, with a control signal flat, not every such curve was filed as active; the % refers to the signal ratio; also: % of control where 0% means no effect). The settings on record: ME-180 (cervical carcinoma) HRE-bla reporter, beta-lactamase ratio, CoCl2, 17 h; activation: hits give high values. An outline of the steps:
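Cells were plated overnight, pin-dosed with compound in a titration series, co-stimulated with EC50 CoCl2 and incubated 17 hours at 37 degrees Celsius. CCF4 substrate was then loaded, and AC50 values came from the 460nm/530nm ratio.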

In test [11] the target is Cytochrome P450 2C19 (Homo sapiens) (UniProt P33261). As to the kind of experiment: qHTS Assay for Inhibitors and Substrates of Cytochrome P450 2C19 (AID 899; active = well fitted inhibition curve with a large enough effect; also: % is scaled to controls: 0 for no effect and ±100 for the full control effect; nearly all actives have a fitted effect of over 60% in size). The following applies: recombinant CYP2C19, luciferin-H EGE luminescence; series mostly up to 11.4 µM. An outline of the steps: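 NADPH-dependent conversion of Luciferin-H EGE (10uM, at KM) by 5nM enzyme in 50mM KPO4, 60 min at 37C following 10 min compound preincubation. Stopped with luciferin detection buffer; luminescence read after 20 min.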
Sequence of Cytochrome P450 2C19 (Homo sapiens) (P33261 whole entry, looked up): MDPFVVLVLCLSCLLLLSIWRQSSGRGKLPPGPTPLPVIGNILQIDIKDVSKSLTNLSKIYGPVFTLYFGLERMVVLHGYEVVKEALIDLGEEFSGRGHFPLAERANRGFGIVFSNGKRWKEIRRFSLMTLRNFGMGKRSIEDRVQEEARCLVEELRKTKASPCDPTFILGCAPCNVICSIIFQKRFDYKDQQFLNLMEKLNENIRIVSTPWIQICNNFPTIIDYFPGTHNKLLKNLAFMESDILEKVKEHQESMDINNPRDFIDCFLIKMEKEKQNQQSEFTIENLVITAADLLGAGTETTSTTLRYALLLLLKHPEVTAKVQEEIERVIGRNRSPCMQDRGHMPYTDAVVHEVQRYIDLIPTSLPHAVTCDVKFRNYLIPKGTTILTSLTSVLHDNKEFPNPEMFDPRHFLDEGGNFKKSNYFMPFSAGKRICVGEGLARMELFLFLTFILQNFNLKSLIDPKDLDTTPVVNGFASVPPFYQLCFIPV

Sequence of 3',5'-cyclic-AMP phosphodiesterase 4B (Homo sapiens) (Q07343 whole entry, looked up): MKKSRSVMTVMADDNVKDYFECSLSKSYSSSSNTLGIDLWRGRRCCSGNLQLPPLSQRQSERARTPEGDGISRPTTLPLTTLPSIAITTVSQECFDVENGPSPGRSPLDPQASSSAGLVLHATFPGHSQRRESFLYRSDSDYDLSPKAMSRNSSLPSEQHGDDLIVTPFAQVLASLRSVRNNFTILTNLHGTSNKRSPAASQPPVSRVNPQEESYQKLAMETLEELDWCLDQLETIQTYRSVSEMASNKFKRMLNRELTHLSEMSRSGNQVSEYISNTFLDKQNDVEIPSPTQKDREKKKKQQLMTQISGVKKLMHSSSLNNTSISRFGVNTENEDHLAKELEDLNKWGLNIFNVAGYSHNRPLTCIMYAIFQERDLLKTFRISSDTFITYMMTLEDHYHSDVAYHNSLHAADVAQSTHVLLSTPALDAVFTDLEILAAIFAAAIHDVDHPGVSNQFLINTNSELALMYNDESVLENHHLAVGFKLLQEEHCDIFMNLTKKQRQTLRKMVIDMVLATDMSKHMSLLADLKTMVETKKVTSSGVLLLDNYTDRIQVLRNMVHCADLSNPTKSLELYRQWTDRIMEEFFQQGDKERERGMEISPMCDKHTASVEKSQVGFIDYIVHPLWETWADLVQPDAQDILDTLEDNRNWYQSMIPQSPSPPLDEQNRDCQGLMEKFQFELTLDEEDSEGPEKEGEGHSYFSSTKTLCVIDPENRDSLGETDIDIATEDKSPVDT
Sequence of Cytochrome P450 1A2 (Homo sapiens) (P05177 whole entry, looked up): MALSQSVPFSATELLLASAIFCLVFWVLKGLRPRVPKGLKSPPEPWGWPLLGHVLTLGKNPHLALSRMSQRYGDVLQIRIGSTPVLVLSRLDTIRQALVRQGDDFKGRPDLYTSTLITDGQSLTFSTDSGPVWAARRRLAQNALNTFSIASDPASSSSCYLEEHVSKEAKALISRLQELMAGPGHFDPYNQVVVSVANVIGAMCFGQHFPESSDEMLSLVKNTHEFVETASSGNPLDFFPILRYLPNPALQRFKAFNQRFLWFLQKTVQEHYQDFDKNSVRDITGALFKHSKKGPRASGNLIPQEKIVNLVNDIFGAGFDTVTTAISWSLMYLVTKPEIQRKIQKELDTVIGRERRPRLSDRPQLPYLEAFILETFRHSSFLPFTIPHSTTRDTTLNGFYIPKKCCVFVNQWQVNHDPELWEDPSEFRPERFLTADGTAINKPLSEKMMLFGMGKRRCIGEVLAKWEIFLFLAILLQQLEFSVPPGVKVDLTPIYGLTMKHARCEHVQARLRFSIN
Sequence of Lysosomal acid glucosylceramidase (Homo sapiens) (P04062 whole entry, looked up): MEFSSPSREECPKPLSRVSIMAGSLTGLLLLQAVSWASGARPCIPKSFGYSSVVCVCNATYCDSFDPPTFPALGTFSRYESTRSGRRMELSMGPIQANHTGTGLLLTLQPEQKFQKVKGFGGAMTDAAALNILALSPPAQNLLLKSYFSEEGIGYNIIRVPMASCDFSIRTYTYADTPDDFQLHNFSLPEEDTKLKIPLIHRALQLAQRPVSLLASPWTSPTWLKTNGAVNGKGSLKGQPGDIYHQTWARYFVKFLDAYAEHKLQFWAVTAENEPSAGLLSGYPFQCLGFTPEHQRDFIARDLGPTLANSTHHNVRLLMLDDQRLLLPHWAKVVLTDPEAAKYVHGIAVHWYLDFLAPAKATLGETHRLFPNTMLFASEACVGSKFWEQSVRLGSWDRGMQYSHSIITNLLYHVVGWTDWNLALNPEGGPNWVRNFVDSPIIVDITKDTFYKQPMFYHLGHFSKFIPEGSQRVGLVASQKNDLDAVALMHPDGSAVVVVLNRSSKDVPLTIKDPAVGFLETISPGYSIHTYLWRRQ
Sequence of Glucocorticoid receptor (Homo sapiens) (P04150 whole entry, looked up): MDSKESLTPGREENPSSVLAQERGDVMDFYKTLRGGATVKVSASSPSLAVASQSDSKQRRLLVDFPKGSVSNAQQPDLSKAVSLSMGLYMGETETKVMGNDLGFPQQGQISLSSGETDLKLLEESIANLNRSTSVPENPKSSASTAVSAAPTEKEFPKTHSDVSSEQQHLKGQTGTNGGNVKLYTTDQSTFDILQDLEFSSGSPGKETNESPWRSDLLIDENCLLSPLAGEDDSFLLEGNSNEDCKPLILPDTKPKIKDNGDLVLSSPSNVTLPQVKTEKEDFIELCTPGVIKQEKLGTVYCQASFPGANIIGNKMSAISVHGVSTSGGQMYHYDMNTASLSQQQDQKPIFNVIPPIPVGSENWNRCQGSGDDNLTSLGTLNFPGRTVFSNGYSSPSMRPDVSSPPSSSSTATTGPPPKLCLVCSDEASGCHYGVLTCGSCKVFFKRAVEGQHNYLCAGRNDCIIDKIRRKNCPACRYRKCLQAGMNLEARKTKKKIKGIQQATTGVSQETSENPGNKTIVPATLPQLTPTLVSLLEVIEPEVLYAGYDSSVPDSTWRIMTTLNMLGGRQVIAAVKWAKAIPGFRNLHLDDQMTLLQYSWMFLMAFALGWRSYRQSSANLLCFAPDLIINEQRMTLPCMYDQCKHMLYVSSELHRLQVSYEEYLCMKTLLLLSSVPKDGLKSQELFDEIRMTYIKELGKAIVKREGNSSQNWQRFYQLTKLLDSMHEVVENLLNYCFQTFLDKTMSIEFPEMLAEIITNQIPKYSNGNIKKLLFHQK

On to `O=C1CCC(c2ccccc2)=NN1c1nc2ccccc2s1`, for which the Potency was above 11.4 µM in test [1], 0.398 µM (active) in test [3], above 46 µM in [6] and above 9.22 µM in test [7]. In addition, the values for the activity change, negative = inhibition in test [2] and in test [4] were -11.1% and -3.68%, respectively. For the same molecule, the activity, negative = inhibition in test [5] is -10.7%. In addition, the Potency result in [8] and in test [9] was “inactive” each time. For the same molecule, in test [10], the activation is -16.7%.

With `Cc1cc(CN2CCCCC2)c(O)c(CN2CCCCC2)c1`, the Potency is above 11.4 µM in test [1], above 46 µM in test [6] and above 9.22 µM in test [7]. Further, the activity change, negative = inhibition in [2] was 25.8%; in test [3] it was -18.8% [at 2.29 µM]; in [4], -21.4%. For the same molecule, in [5], the activity, negative = inhibition was -1.32%. The Potency result in test [8] and in [9] was “inactive” throughout. Further, in [10], the activation is 2.92%.

In the case of `O=S(=O)(c1ccccc1)N1CN2CN(C1)CN(S(=O)(=O)c1ccccc1)C2`, the values for the Potency in test [1], in test [6] and in test [7] were above 11.4 µM, above 46 µM and above 9.22 µM, respectively. The values for the activity change, negative = inhibition in test [2] and in test [4] were -16.9% and -4.88%, respectively. Besides, the Potency result in test [3], in test [8] and in [9] was “inactive” each time. The activity, negative = inhibition in test [5] was -0.275%. Besides, the activation in test [10] was -1.12%.

Take `OCCCNCc1ccccn1`: the figures for the Potency in [1], in [6] and in [7] were above 11.4 µM, above 46 µM and above 9.22 µM, respectively. Also, the activity change, negative = inhibition was -3.7% in test [2], -20% [at 2.29 µM] in test [3] and 5.11% in test [4]. In addition, the activity, negative = inhibition in test [5] was 5.98%. Besides, the Potency result in [8] and in test [9] was “inactive” throughout. Moreover, the activation in [10] was 12.2%.

On to `FC(F)(F)c1nc(SCc2ccc(Cl)cc2)n[nH]1`, for which the Potency is above 11.4 µM in [1], above 46 µM in test [6] and above 9.22 µM in [7]. Moreover, the activity change, negative = inhibition in [2] was 1.59%; in [3] it was -18.8% [at 2.29 µM]; in test [4], -9.79%. Further, the activity, negative = inhibition in test [5] was -0.49%. The Potency entry in test [8] and in test [9] was “inactive” each time. Besides, the activation in test [10] was 8.01%.

Take `Nc1nc(-c2cccc([N+](=O)[O-])c2)cc(-c2cc(-c3cccc([N+](=O)[O-])c3)nc(N)n2)n1`: the Potency in test [1] is above 11.4 µM; in [6], above 46 µM; in test [7], above 9.22 µM. Also, the results for the activity change, negative = inhibition in [2], in [3] and in test [4] were -0.341%, 0.3% [at 2.29 µM] and 6.8%, respectively. The activity, negative = inhibition in test [5] was 3.52%. In addition, the Potency entry in [8] and in [9] was “inactive” each time. Also, the activation in test [10] is 18.2%.

`COC(=O)[C@]1(C)CCC(c2ccc(C)cc2)=C(CC(=O)O)C1`: the Potency is above 11.4 µM in [1], above 46 µM in test [6] and above 9.22 µM in [7]. Further, the values for the activity change, negative = inhibition in test [2], in test [3] and in test [4] were -2.42%, -8.4% [at 2.29 µM] and -1.89%, respectively. Besides, in test [5], the activity, negative = inhibition was 2.79%. In addition, the Potency entry in test [8] and in [9] was “inactive” in each case. Further, the activation in [10] is 4.66%.

In the case of `CC(C)(Oc1ccc(-c2cccc3ccccc23)cc1)C(=O)O`, the Potency in test [1] was above 11.4 µM; in test [6], above 46 µM; in test [7], above 9.22 µM. In addition, the activity change, negative = inhibition is 2.76% in test [2] and -8.87% in test [4]. The Potency result in test [3], in [8], in test [9] and in [11] was “inactive” in each case. The activity, negative = inhibition in test [5] was 1.48%. Further, the activation in test [10] was -19.2%.

For the molecule `O=[N+]([O-])c1ccc2c(c1)S(=O)c1ccccc1-2` (stereo unspecified), the Potency in test [1] is above 11.4 µM; in [3], 0.2 µM (active); in test [6], above 46 µM; in test [7] it was above 9.22 µM. Also, the results for the activity change, negative = inhibition in test [2] and in test [4] were 11.5% and 10.5%, respectively. Also, the activity, negative = inhibition in test [5] was -13.7%. Moreover, the Potency result in test [8] and in test [9] was “inactive” in each case. Also, in [10], the activation is -10.8%.

As for `O=C(O)CC[C@@]1(c2ccccc2)NC(=O)NC1=O`, the values for the Potency in test [1], in test [6] and in test [7] were above 11.4 µM, above 46 µM and above 9.22 µM, respectively. For the same molecule, the results for the activity change, negative = inhibition in test [2] and in test [4] were 3.07% and 8.48%, respectively. Moreover, the Potency result in test [3], in [8] and in test [9] was “inactive” each time. Further, in [5], the activity, negative = inhibition is 2.02%. In addition, in [10], the activation is -0.349%.

Consider `O=C(O)C(Sc1ccc(Cl)cc1)Sc1ccc(Cl)cc1`, for which the Potency is above 11.4 µM in [1], above 46 µM in test [6] and above 9.22 µM in test [7]. Besides, the values for the activity change, negative = inhibition in test [2], in test [3] and in test [4] were 0.225%, -27.8% [at 2.29 µM] and -19.6%, respectively. The activity, negative = inhibition in test [5] was -29.3%. For the same molecule, the Potency result in test [8] and in test [9] was “inactive” throughout. In test [10], the activation was -0.83%.

In the case of `C[C@@]12CC(=O)[C@@H]3[C@@H](CCC4=CC(=O)CC[C@]43C)[C@@H]1CC=C2CC(=O)O`, the values for the Potency in test [1], in test [6] and in test [7] were above 11.4 µM, above 46 µM and above 9.22 µM, respectively. The figures for the activity change, negative = inhibition in [2] and in test [4] were -4.3% and 23.5%, respectively. The Potency entry in [3], in [8] and in [9] was “inactive” in each case. Moreover, the activity, negative = inhibition in test [5] was 2.31%. In addition, the activation in test [10] was -1.62%.

For the molecule `CC1=N[C@@](C)(COC(=O)[C@]2(C)N[C@](C)(CO)CO2)COC1=O`, the Potency in [1] is above 11.4 µM; in test [6] it was above 46 µM; in test [7], above 9.22 µM. Moreover, the figures for the activity change, negative = inhibition in test [2], in test [3] and in [4] were 0.84%, 6.9% [at 2.29 µM] and 9.08%, respectively. In test [5], the activity, negative = inhibition was 6.3%. The Potency result in test [8] and in test [9] was “inactive” in each case. Further, in [10], the activation is 5.98%.

As for `Cn1cnc([N+](=O)[O-])c1Sc1nc(N)nc2c1ncn2Cc1ccccc1`, the Potency is above 11.4 µM in test [1], 3.16 µM (active) in [3], above 46 µM in [6] and above 9.22 µM in [7]. In addition, the figures for the activity change, negative = inhibition in test [2] and in test [4] were 0.181% and -1.11%, respectively. For the same molecule, in test [5], the activity, negative = inhibition was 1.04%. In addition, the Potency entry in test [8] and in test [9] was “inactive” each time. Besides, the activation in test [10] was -1.88%.
